Unmarked numbers belong to inactive results. Results filed as inconclusive are left out. Activity calls are given as the source filed them. Calls follow the shape of the dose curve; as a rule, active = well fitted activation curve with a large enough effect in the repeat runs; inconclusive = weak or mixed curves; inactive = flat fitted curve, though single readings scatter.
Experiment: A CellTox Green Cytotoxicity Assay to monitor cytotoxicity in HEK293 cells - 32 hour (AID 1224881); also: nearly all actives have a fitted effect of over 40% in size; also: potency is read from the fitted curve at half-maximal effect
Conditions: CellTox Green fluorescence; series mostly up to 76.8 µM; cytotoxicity increase: at the top concentration
Summary of the method: (§1)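 Fluorescence from a DNA-binding dye excluded by viable cells was measured repeatedly in the same HEK293 wells (600 cells/well) during continuous compound exposure at 37 C. Each assay gives one read point: 0, 8, 16, 24, 32 or 40 h.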
% is scaled to controls: 0 for no effect and ±100 for the full control effect.

SMILES | cytotoxicity increase | Potency
C=CC(=O)O | -3.03% [at 35.3 µM] | –
COc1cc(NC(C)CCCN)c2ncccc2c1 (centres undefined) | -5.56% [at 35.3 µM] | –
O=C(O)/C=C/c1ccc(O)c(O)c1 | -10.4% | –
COc1cc(NS(=O)(=O)c2ccc(N)cc2)nc(C)n1 | 1.84% [at 35.3 µM] | –
CC(=O)NCCO | 2.59% | –
CN(C)CC/C=C1\c2ccccc2Sc2ccc(Cl)cc21 | – | 26.8 µM (active)
COc1cc(OC)c2ccc(=O)oc2c1 | -7.45% | –
CCCCCc1ccco1 | 3.65% [at 35.3 µM] | –
Nc1nc(-c2ccc([N+](=O)[O-])cc2)cs1 | -9.27% | –
O=C(C(=O)c1ccco1)c1ccco1 | 18% | –
O=C(Oc1ccccc1)c1ccc2ccccc2c1O | 0.0113% | –
CC(C(=O)O)c1ccc(C(=O)c2cccs2)cc1 (centres undefined) | 1.05% [at 35.3 µM] | –
O=C(CCS)OCC(COC(=O)CCS)(COC(=O)CCS)COC(=O)CCS | 3.43% | –
CCCCCCC(CO)CCCC (centres undefined) | -0.0944% | –

Experiment: A CellTox Green Cytotoxicity Assay to monitor cytotoxicity in HepG2 cells - 0 hour (AID 1224882); also: nearly all actives have a fitted effect of over 35% in size
Conditions: CellTox Green fluorescence; series mostly up to 76.8 µM; cytotoxicity: at the top concentration
Summary of the method: (§2)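 Real-time cytotoxicity: fluorescence of a cell-impermeant cyanine dye binding DNA of dead HepG2 cells, measured repeatedly (0–40 h) during compound exposure at 37 C. Cells seeded 600/well with reagent, dosed after 5 h.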

SMILES | cytotoxicity
CC(C)(C)C1(CCc2ccc(Cl)cc2)CO1 (centres undefined) | 0.191%
O=C1OC[C@H](Cc2cccc(O)c2)[C@H]1Cc1cccc(O)c1 | -5.26% [at 35.3 µM]
Nc1ccc(NC(=O)c2ccc(N)cc2)cc1 | 1.37%
O=C(O)CCCc1c[nH]c2ccccc12 | 0.0115%
CC[C@@H](CO)NCCN[C@@H](CC)CO | 5.03% [at 35.3 µM]
CC(C)(C)C(O)/C=C/c1ccc2c(c1)OCO2 (centres undefined) | -0.324% [at 35.3 µM]
ClC1=C(Cl)C1(Cl)Cl | 0.605%
Nc1c(Cl)cc(Cl)cc1[N+](=O)[O-] | 4.34%
COc1ccc(-c2cc(C(F)F)nn2-c2ccc(S(N)(=O)=O)cc2)cc1F | -9.23% [at 35.3 µM]
COC(=O)Nc1nc2ccc(C(=O)C3CC3)cc2[nH]1 | -4.39% [at 35.3 µM]
CC(=O)N[C@@H](Cc1ccc(O)cc1)C(=O)O | -10.3% [at 35.3 µM]
Cc1ccc(Nc2c(F)cccc2Cl)c(CC(=O)O)c1 | 0.6% [at 35.3 µM]
C=Cc1ccc(OC(C)=O)cc1 | 1.78%
CCCOC(=O)c1c(Cl)c(Cl)c(Cl)c(Cl)c1C(=O)OCCC | 0.184%
COc1ccc(/C=C/C(=O)c2ccc(OC)cc2OC)cc1 | -5.51% [at 35.3 µM]
O=C1CC[C@@H](C(=O)O)N1 | -6.43% [at 35.3 µM]
CCCc1nc2c(C)cc(-c3nc4ccccc4n3C)cc2n1Cc1ccc(-c2ccccc2C(=O)O)cc1 | 1.42% [at 35.3 µM]
COc1cc(NC(C)CCCN)c2ncccc2c1 (centres undefined) | 0.0854% [at 35.3 µM]
COc1cc(NS(=O)(=O)c2ccc(N)cc2)nc(C)n1 | 4.22% [at 35.3 µM]
CC(=O)NCCO | 2.88%
CN(C)CC/C=C1\c2ccccc2Sc2ccc(Cl)cc21 | 2.56% [at 35.3 µM]
COc1cc(OC)c2ccc(=O)oc2c1 | 3.78%
CCCCCc1ccco1 | 1.76% [at 35.3 µM]
Nc1nc(-c2ccc([N+](=O)[O-])cc2)cs1 | -1.66%
O=C(C(=O)c1ccco1)c1ccco1 | -11.7%
O=C(Oc1ccccc1)c1ccc2ccccc2c1O | 17.4%
CC(C(=O)O)c1ccc(C(=O)c2cccs2)cc1 (centres undefined) | 0.876% [at 35.3 µM]
CCCCCCC(CO)CCCC (centres undefined) | -5.22%

Experiment: A CellTox Green Cytotoxicity Assay to monitor cytotoxicity in HepG2 cells - 32 hour (AID 1224883); also: nearly all actives have a fitted effect of over 50% in size; also: potency is read from the fitted curve at half-maximal effect
Conditions: CellTox Green fluorescence; series mostly up to 76.8 µM; cytotoxicity increase: at the top concentration
Summary of the method: as §2

SMILES | cytotoxicity increase | Potency
c1ccc(CNc2ncnc3c2ncn3C2CCCCO2)cc1 (centres undefined) | -7.07% | –
Nc1ccc(NC(=O)c2ccc(N)cc2)cc1 | -1.61% | –
O=C(O)CCCc1c[nH]c2ccccc12 | – | 15.5 µM (active)
CC[C@@H](CO)NCCN[C@@H](CC)CO | 2.55% [at 35.3 µM] | –
CC(C)(C)C(O)/C=C/c1ccc2c(c1)OCO2 (centres undefined) | -7.96% [at 35.3 µM] | –
C/C(C=O)=C\c1ccccc1 | 2.84% | –
CCO[Si](C)(CCCOCC1CO1)OCC (centres undefined) | -3.05% | –
ClC1=C(Cl)C1(Cl)Cl | -0.802% | –
COc1ccc(-c2cc(C(F)F)nn2-c2ccc(S(N)(=O)=O)cc2)cc1F | 14.5% [at 35.3 µM] | –
COC(=O)Nc1nc2ccc(C(=O)C3CC3)cc2[nH]1 | – | 0.952 µM (active)
Cc1ccc(Nc2c(F)cccc2Cl)c(CC(=O)O)c1 | 1.03% [at 35.3 µM] | –
C=Cc1ccc(OC(C)=O)cc1 | 6.18% | –
CCCOC(=O)c1c(Cl)c(Cl)c(Cl)c(Cl)c1C(=O)OCCC | 4.08% | –
Nc1ccc(N=Nc2ccc(N)cc2)cc1 | -13.1% [at 35.3 µM] | –
CC1=C2[C@@H]([C@H](C)CC[C@H]2/C=C(\C)C(=O)O)[C@H](O)C1 | 0.324% | –
CNCc1ccc(NC(=O)c2c[nH]c3c2C(=O)CCC3)cc1 | -6.17% | –
O=C1CC[C@@H](C(=O)O)N1 | -5.54% [at 35.3 µM] | –
CCCc1nc2c(C)cc(-c3nc4ccccc4n3C)cc2n1Cc1ccc(-c2ccccc2C(=O)O)cc1 | -2% [at 35.3 µM] | –
COc1cc(NC(C)CCCN)c2ncccc2c1 (centres undefined) | 2.33% [at 35.3 µM] | –
O=C(O)/C=C/c1ccc(O)c(O)c1 | 9.28% | –
COc1cc(NS(=O)(=O)c2ccc(N)cc2)nc(C)n1 | -5.88% [at 35.3 µM] | –
CC(=O)NCCO | 7.95% | –
CN(C)CC/C=C1\c2ccccc2Sc2ccc(Cl)cc21 | – | 21.3 µM (active)
Nc1nc(-c2ccc([N+](=O)[O-])cc2)cs1 | -3% | –
CC(C(=O)O)c1ccc(C(=O)c2cccs2)cc1 (centres undefined) | -4.67% [at 35.3 µM] | –
O=C(CCS)OCC(COC(=O)CCS)(COC(=O)CCS)COC(=O)CCS | -2.02% | –

Experiment: A CellTox Green Cytotoxicity Assay to monitor cytotoxicity in HEK293 cells - 8 hour (AID 1224884); also: nearly all actives have a fitted effect of over 35% in size
Conditions: CellTox Green fluorescence; series mostly up to 76.8 µM; cytotoxicity increase: at the top concentration
Summary of the method: as §1

SMILES | cytotoxicity increase
c1ccc(CNc2ncnc3c2ncn3C2CCCCO2)cc1 (centres undefined) | -7.86%
CC(C)(C)C1(CCc2ccc(Cl)cc2)CO1 (centres undefined) | 2.48%
O=C1OC[C@H](Cc2cccc(O)c2)[C@H]1Cc1cccc(O)c1 | -4.89% [at 35.3 µM]
Nc1ccc(NC(=O)c2ccc(N)cc2)cc1 | -14.3%
O=C(O)CCCc1c[nH]c2ccccc12 | 0.734%
CC(C)(C)C(O)/C=C/c1ccc2c(c1)OCO2 (centres undefined) | 8.5% [at 35.3 µM]
C/C(C=O)=C\c1ccccc1 | 1.31%
CCO[Si](C)(CCCOCC1CO1)OCC (centres undefined) | -9.12%
ClC1=C(Cl)C1(Cl)Cl | -7.35%
Nc1c(Cl)cc(Cl)cc1[N+](=O)[O-] | -1.42%
COC(=O)Nc1nc2ccc(C(=O)C3CC3)cc2[nH]1 | 1.86% [at 35.3 µM]
CCCCCCCC/C=C/C(=O)O | 6.38% [at 35.3 µM]
Cc1ccc(Nc2c(F)cccc2Cl)c(CC(=O)O)c1 | 1.8% [at 35.3 µM]
CCCOC(=O)c1c(Cl)c(Cl)c(Cl)c(Cl)c1C(=O)OCCC | 18.5%
COc1ccc(/C=C/C(=O)c2ccc(OC)cc2OC)cc1 | -3.34% [at 35.3 µM]
CC1=C2[C@@H]([C@H](C)CC[C@H]2/C=C(\C)C(=O)O)[C@H](O)C1 | 3.86%

SMILES | cytotoxicity increase
CNCc1ccc(NC(=O)c2c[nH]c3c2C(=O)CCC3)cc1 | -16%
O=C1CC[C@@H](C(=O)O)N1 | 0.0315% [at 35.3 µM]
C=CC(=O)O | -6.11% [at 35.3 µM]
COc1cc(NC(C)CCCN)c2ncccc2c1 (centres undefined) | -3.48% [at 35.3 µM]
O=C(O)/C=C/c1ccc(O)c(O)c1 | -10%
COc1cc(NS(=O)(=O)c2ccc(N)cc2)nc(C)n1 | 0.834% [at 35.3 µM]
CC(=O)NCCO | -0.149%
COc1cc(OC)c2ccc(=O)oc2c1 | 9.09%
CCCCCc1ccco1 | 5.13% [at 35.3 µM]
Nc1nc(-c2ccc([N+](=O)[O-])cc2)cs1 | -12.8%
O=C(C(=O)c1ccco1)c1ccco1 | 8.48%
O=C(Oc1ccccc1)c1ccc2ccccc2c1O | -1.13%
CC(C(=O)O)c1ccc(C(=O)c2cccs2)cc1 (centres undefined) | -3.44% [at 35.3 µM]
O=C(CCS)OCC(COC(=O)CCS)(COC(=O)CCS)COC(=O)CCS | -5.4%
CCCCCCC(CO)CCCC (centres undefined) | -10.7%
